About 3,800 (1%) of roughly 370,000 compounds were called active. The list comes from a sample in which actives are over-represented; it also holds similar structures and randomly drawn compounds. Unmarked numbers belong to inactive results. Cut-off read from the data, not from the text of the source: active = activation above about 7.8%; inactive = the rest.
Assay: SMARCA2 (BRM) function activators, primary screen, cell-based, luminescence, high throughput (AID 652017);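 note: 0% = vehicle wells and 100% = reference activator wells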
Details: MG213 cells, MMTV-luciferase reporter, dexamethasone, overnight; at 9.1 µM; hits give high values

SMILES | activation
COc1cccc(C(=O)N2C[C@H]3C[C@@H](C2)c2cccc(=O)n2C3)c1 | 0.48%
O=C(N/N=C/c1c(O)n(Cc2ccccc2)c(=O)[nH]c1=O)c1ccccc1 | 8.1% (active)
NCC(O)c1ccc(O)cc1 (stereo not given) | -0.14%
O=C(N/N=C/c1c(O)n(C2CC2)c(=S)[nH]c1=O)c1ccccc1Cl | 1.16%
O=C1CC(=O)N(Cc2ccccc2)C(=O)N1CCCCCCN1C(=O)CC(=O)N(Cc2ccccc2)C1=O | 1.8%
O=C(N/N=C/c1c(O)n(C2CC2)c(=S)[nH]c1=O)c1ccccc1 | 5.22%
COc1ccc2c(c1)NP(=S)(c1ccccc1)N2 (stereo not given) | 0.4%
Cc1cc(C)c2c(c1)NP(=S)(c1ccccc1)N2 (stereo not given) | 9.88% (active)
Cc1ccccc1CCC[C@@H](CC1CCCCC1)CN(C)C(=O)Oc1ccccc1 | 0.55%
COP(=O)(Sc1ccccc1)C(Cc1ccccc1)NC(=O)OCc1ccccc1 (stereo not given) | 0.4%

— PubChem BioAssay AID652017 (The Scripps Research Institute Molecular Screening Center, 2013)
